Reference: PubChem BioAssay (Tox21)
Unmarked numbers belong to inactive results. Records with an inconclusive call do not appear. Entries that show only a call come without a potency. Activity calls are given as the source filed them. Calls follow the shape of the full dose curve.

Columns and labels:
[1] = target: Acetylcholinesterase (Homo sapiens) (UniProt P22303); experiment: Acetylcholinesterase (AChE) small molecule antagonists: colormetric cell-based qHTS assay (AID 1347395); also: nearly all actives have a fitted effect of over 30% in size
Summary of the method: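 Colorimetric readout: DTNB quantifies thiocholine from acetylthiocholine hydrolysed by endogenous AChE of SH-SY5Y cells (2,000/well, plated overnight). Compound pretreatment 30 min, substrate incubation 90 min, both 37 C.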

[2] = target: Acetylcholinesterase (Homo sapiens) (UniProt P22303); experiment: Acetylcholinesterase (AChE) small molecule antagonists: enzyme-based qHTS assay (AID 1347397); settings: Potency: AChE enzyme activity inhibition; outcome: AChE enzyme activity inhibition; also: nearly all actives have a fitted effect of over 55% in size
Summary of the method: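 Colorimetric DTNB readout of acetylthiocholine hydrolysis, 10 min at room temperature, after 30 min room-temperature exposure of 50 mU/mL recombinant human enzyme to compound; DMSO vehicle control.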

[3] = target: Acetylcholinesterase (Homo sapiens) (UniProt P22303); experiment: Acetylcholinesterase (AChE) small molecule antagonists: fluorescence cell-based qHTS assay (AID 1347398); settings: Potency: AChE activity; outcome: AChE activity; also: nearly all actives have a fitted effect of over 50% in size
Summary of the method: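 Cellular AChE activity read as thiocholine from acetylthiocholine hydrolysis, detected by Thiolite Green fluorescence at 490/520 nm after 40 min at room temperature. Compounds were pre-incubated 30 min at 37 C on adherent SH-SY5Y cells.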

[4] = target: Acetylcholinesterase (Homo sapiens) (UniProt P22303); experiment: Acetylcholinesterase (AChE) small molecule antagonists: enzyme-based qHTS assay with human liver microsomes (AID 1347399); settings: Potency: qHTS inhibition; outcome: qHTS inhibition; also: nearly all actives have a fitted effect of over 60% in size
Summary of the method: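 Recombinant human AChE (50 mU/mL in the enzyme mix) and human liver microsomes (0.25 mg/mL final) were preincubated with compound and NADPH (0.25 mg/mL final) for 30 min at 37 C. Acetylthiocholine/DTNB was then added; thiocholine was read colorimetrically after 10 min at room temperature.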
Potency is read from the fitted curve at half-maximal effect.

Sequence of Acetylcholinesterase (Homo sapiens) (P22303 whole entry, looked up): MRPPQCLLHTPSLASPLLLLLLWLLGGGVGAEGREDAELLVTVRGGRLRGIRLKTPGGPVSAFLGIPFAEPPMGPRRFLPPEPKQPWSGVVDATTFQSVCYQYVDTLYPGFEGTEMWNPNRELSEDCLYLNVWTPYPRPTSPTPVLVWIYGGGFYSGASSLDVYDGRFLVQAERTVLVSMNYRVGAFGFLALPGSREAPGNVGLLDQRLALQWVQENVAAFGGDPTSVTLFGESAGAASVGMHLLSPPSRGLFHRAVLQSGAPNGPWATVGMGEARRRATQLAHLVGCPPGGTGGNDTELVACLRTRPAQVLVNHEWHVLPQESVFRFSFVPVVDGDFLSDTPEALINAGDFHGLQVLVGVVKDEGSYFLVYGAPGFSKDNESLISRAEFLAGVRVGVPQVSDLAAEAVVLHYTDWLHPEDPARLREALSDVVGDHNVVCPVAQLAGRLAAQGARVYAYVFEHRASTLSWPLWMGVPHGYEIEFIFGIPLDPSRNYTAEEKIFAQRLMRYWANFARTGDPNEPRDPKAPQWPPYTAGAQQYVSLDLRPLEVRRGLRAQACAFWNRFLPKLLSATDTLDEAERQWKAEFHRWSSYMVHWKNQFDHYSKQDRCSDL

Row | Structure (SMILES) | Potency [1] | Potency [2] | Potency [3] | Potency [4] | outcome [1] | outcome [2] | outcome [3] | outcome [4]
1 | CC(=O)/C=C/C1C(C)=CCC(C)C1(C)C (stereo not given) | inactive | inactive | inactive | inactive |  |  |  | 
2 | CCCCCCCCNC | inactive | inactive | inactive | inactive |  |  |  | 
3 | CO[Si](CCCn1c(=O)n(CCC[Si](OC)(OC)OC)c(=O)n(CCC[Si](OC)(OC)OC)c1=O)(OC)OC | inactive | inactive | inactive | inactive |  |  |  | 
4 | CCCCCCCCCCl | inactive | inactive | inactive | inactive |  |  |  | 
5 | Cc1cccc(C(C)(C)C)c1O | inactive | inactive | inactive | inactive |  |  |  | 
6 | NC(=O)Nc1nc2ccccc2[nH]1 | inactive | inactive | inactive | inactive |  |  |  | 
7 | C/C(=C1\CCOC(=O)S1)N(C=O)Cc1cnc(C)nc1N | inactive | inactive | inactive | inactive |  |  |  | 
8 | CCCC(O)C(CC)CO (stereo not given) | inactive | inactive | inactive | inactive |  |  |  | 
9 | O=C(O)[C@@H](O)[C@H](O)[C@H](O)[C@@H](O)C(=O)O | inactive | inactive | inactive | inactive |  |  |  | 
10 | CNCCCCOc1ccccc1Cc1ccccc1 | inactive | inactive | inactive | inactive |  |  |  | 
11 | Cc1ccc2ncccc2c1 | inactive | inactive | inactive | inactive |  |  |  | 
12 | CN1CCN(c2c(F)cc3c(=O)c(C(=O)O)cn4c3c2SCC4)CC1 | inactive | inactive | inactive | inactive |  |  |  | 
13 | CN1CCC(=C2c3ccccc3CCc3cccnc32)CC1 | inactive | inactive | inactive | inactive |  |  |  | 
14 | CCCCCCCCCCCCOCCO | inactive | inactive | inactive | inactive |  |  |  | 
15 | CCCCCCC(C)(C)S | inactive | inactive | inactive | inactive |  |  |  | 
16 | FC(F)(F)c1ccccc1-n1ccnc1 | inactive | inactive | inactive | inactive |  |  |  | 
17 | O=c1[nH]c2ccc(S(=O)CCN3CCC(Cc4ccc(F)cc4)CC3)cc2o1 (stereo not given) | 6.33 µM (active) | 5.64 µM (active) | 1.12 µM (active) | 35.6 µM (active) |  |  |  | 
18 | Cc1ccccc1CCO | inactive | inactive | inactive | inactive |  |  |  | 
19 | O=C(Cl)c1cc(Cl)cc(Cl)c1 | inactive | inactive | inactive | inactive |  |  |  | 
20 | C=C(C)C(=O)OCCCCCCCCCC | inactive | inactive | inactive | inactive |  |  |  | 

Row | Structure (SMILES) | Potency [1] | Potency [2] | Potency [3] | Potency [4] | outcome [1] | outcome [2] | outcome [3] | outcome [4]
21 | CCCCS | inactive | inactive | inactive | inactive |  |  |  | 
22 | CC(C)=CCC/C(C)=C/C(=O)O | inactive | inactive | inactive | inactive |  |  |  | 
23 | CC[C@H]1OC(=O)[C@H](C)[C@@H](O[C@H]2C[C@@](C)(OC)[C@@H](O)[C@H](C)O2)[C@H](C)[C@@H](O[C@@H]2O[C@H](C)C[C@H](N(C)C)[C@H]2O)[C@](C)(O)C[C@@H](C)CN(C)[C@H](C)[C@@H](O)[C@]1(C)O | inactive | inactive | inactive | inactive |  |  |  | 
24 | CC(=O)Nc1ccccc1 | inactive | inactive | inactive | inactive |  |  |  | 
25 | CO[Si](OC)(OC)OC | inactive | inactive | inactive | inactive |  |  |  | 
26 | O=C(OCC1(COC(=O)c2cccnc2)CCCC(COC(=O)c2cccnc2)(COC(=O)c2cccnc2)C1O)c1cccnc1 | inactive | inactive | inactive | inactive |  |  |  | 
27 | Cn1cnc2c(=O)[nH]c(N)nc21 | inactive | inactive | inactive | inactive |  |  |  | 
28 | COC(C)(OC)OC | inactive | inactive | inactive | inactive |  |  |  | 
29 | CCCCCC/C=C/CCCCCCCC(=O)O | inactive | inactive | inactive | inactive |  |  |  | 
30 | Cc1cccc(C)c1OCC(C)N (stereo not given) |  |  |  |  | inactive | inactive | inactive | inactive
31 | C[N+](C)(C)CCOC(=O)CCC(=O)OCC[N+](C)(C)C | inactive | inactive | inactive | inactive |  |  |  | 
32 | CCC(C(=O)O)c1ccc(N2Cc3ccccc3C2=O)cc1 (stereo not given) | inactive | inactive | inactive | inactive |  |  |  | 
33 | Cc1ccc(C)c(OCCCC(C)(C)C(=O)O)c1 | inactive | inactive | inactive | inactive |  |  |  | 
34 | CC1=CC(=O)/C(=C(/C)O)C(=O)O1 | inactive | inactive | inactive | inactive |  |  |  | 
35 | C=Cc1ccc(OC(C)=O)cc1 | inactive | inactive | inactive | inactive |  |  |  | 
36 | CCO[Si](CC)(OCC)OCC | inactive | inactive | inactive | inactive |  |  |  | 
37 | Cc1c(C(N)=O)cc([N+](=O)[O-])cc1[N+](=O)[O-] | inactive | inactive | inactive | inactive |  |  |  | 
38 | CCCN(CCC)S(=O)(=O)c1ccc(C(=O)O)cc1 | inactive | inactive | inactive | inactive |  |  |  | 
39 | CCCC(=O)O[C@]1(C(=O)CC)CC[C@H]2[C@@H]3CCC4=CC(=O)CC[C@]4(C)[C@H]3[C@@H](O)C[C@@]21C | inactive | inactive | inactive | inactive |  |  |  | 
40 | CC(C)CCCCCOC(=O)CS | inactive | inactive | inactive | inactive |  |  |  | 

Row | Structure (SMILES) | Potency [1] | Potency [2] | Potency [3] | Potency [4] | outcome [1] | outcome [2] | outcome [3] | outcome [4]
41 | CC(C)(C)c1nnc(NS(=O)(=O)c2ccccc2)s1 | inactive | inactive | inactive | inactive |  |  |  | 
42 | CC/C(=C(\c1ccc(O)cc1)c1ccc(OCCN(C)C)cc1)c1ccccc1 | 44.9 µM (active) | 79.9 µM (active) | 40 µM (active) | inactive |  |  |  | 
43 | Cc1cccc(O)c1C | inactive | inactive | inactive | inactive |  |  |  | 
44 | CCn1ccc(NS(=O)(=O)c2ccc(N)cc2)nc1=O | inactive | inactive | inactive | inactive |  |  |  | 
45 | CC(=O)CC(=O)Nc1ccccc1C | inactive | inactive | inactive | inactive |  |  |  | 
46 | COc1nc(C)nc(NC(=O)NS(=O)(=O)c2ccccc2OCCCl)n1 | inactive | inactive | inactive | inactive |  |  |  | 
47 | CCCCCCC(C)O (stereo not given) | inactive | inactive | inactive | inactive |  |  |  | 
48 | FC(F)(F)C(F)(F)C(F)(F)C(F)(F)CCI | inactive | inactive | inactive | inactive |  |  |  | 
49 | F[Si-2](F)(F)(F)(F)F | inactive | inactive | inactive | inactive |  |  |  | 
50 | CCCCCCOC(=O)C(C)C | inactive | inactive | inactive | inactive |  |  |  | 
51 | CC(=O)Nc1ccc(S(=O)(=O)Nc2ccc([N+](=O)[O-])cc2)cc1 | inactive | inactive | inactive | inactive |  |  |  | 
52 | CCCCCCC | inactive | inactive | inactive | inactive |  |  |  | 
53 | C=CCS(=O)(=O)O | inactive | inactive | inactive | inactive |  |  |  | 
54 | O=C(O)c1cc2ccccc2cc1O | inactive | inactive | inactive | inactive |  |  |  | 
55 | COCC(=O)Nc1c(I)c(C(=O)NCC(O)CO)c(I)c(C(=O)N(C)CC(O)CO)c1I (stereo not given) | inactive | inactive | inactive | inactive |  |  |  | 
56 | c1ccc(-c2ccccn2)nc1 | inactive | inactive | inactive | inactive |  |  |  | 
57 | CCCCCSCCCCC | inactive | inactive | inactive | inactive |  |  |  | 
58 | CC(CO)(CO)CO | inactive | inactive | inactive | inactive |  |  |  | 
59 | CCCOC(=O)CCCCC(=O)OCCC | inactive | inactive | inactive | inactive |  |  |  | 
60 | CC1(C)S[C@@H]2[C@H](NC(=O)COc3ccccc3)C(=O)N2[C@H]1C(=O)O | inactive | inactive | inactive | inactive |  |  |  | 
